From PMC7862700, “An all-to-all approach to the identification of sequence-specific readers for epigenetic DNA modifications on cytosine” come the findings set out here.

What all share (assay): DAPPL (digital affinity profiling via proximity ligation, sequencing); 10 mM Tris-HCl pH 7.5, 50 mM NaCl, 1 mM DTT, 4% glycerol, room temperature, 30 min; GST-TFs on glutathione beads, 16-mer random dsDNA library, 0.1% formaldehyde crosslink after washing; high values mean tight binding
What all share (conditions): protein: recombinant; tags: N-terminal GST; dsDNA, one strand shown

Assay [1] has as its target T1, FLI1 (Homo sapiens, UniProt Q01543 1-452).
T1 sequence: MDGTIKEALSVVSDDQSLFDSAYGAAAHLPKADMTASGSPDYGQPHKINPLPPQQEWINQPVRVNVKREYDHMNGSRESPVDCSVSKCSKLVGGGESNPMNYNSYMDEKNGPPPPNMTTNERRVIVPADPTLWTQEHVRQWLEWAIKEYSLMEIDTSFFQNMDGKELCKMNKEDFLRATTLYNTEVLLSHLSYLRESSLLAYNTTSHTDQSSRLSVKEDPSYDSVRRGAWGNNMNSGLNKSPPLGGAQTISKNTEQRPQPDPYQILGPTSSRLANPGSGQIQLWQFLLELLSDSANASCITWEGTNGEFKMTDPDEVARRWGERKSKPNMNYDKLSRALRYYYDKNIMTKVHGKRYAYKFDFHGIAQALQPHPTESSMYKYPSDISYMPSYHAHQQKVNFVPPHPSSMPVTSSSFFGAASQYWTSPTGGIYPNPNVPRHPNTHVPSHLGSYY
Put shortly: (§1)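 Each value of binding signal is a hexamer's read frequency for a factor divided by the same hexamer's frequency in the tag-only sample. Barcoded, bead-captured GST fusions of human transcription factors made in yeast were pooled with that sample and incubated with 200 nmole of a random double-stranded 16-mer DNA library in Tris/NaCl/DTT/glycerol buffer at room temperature for 30 min. Washing, 0.1% formaldehyde crosslinking, proximity ligation, PCR and Illumina NextSeq500 sequencing followed.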

Assay [2] deals with T2, ELK1 (Homo sapiens, UniProt P19419 1-428).
T2 sequence: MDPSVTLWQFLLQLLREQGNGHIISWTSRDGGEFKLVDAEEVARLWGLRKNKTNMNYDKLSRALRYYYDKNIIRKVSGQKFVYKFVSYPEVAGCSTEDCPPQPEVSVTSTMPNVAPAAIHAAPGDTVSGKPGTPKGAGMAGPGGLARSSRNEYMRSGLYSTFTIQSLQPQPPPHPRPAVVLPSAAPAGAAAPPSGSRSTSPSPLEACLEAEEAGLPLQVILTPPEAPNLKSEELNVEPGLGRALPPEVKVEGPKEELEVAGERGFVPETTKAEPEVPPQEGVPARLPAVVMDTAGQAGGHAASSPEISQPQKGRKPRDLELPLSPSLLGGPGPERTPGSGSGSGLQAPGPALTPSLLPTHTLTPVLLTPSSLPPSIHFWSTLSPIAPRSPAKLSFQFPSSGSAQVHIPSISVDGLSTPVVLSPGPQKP
In outline:
as §1

Assay [3] has as its target T3, GABPA (Homo sapiens, UniProt Q06546 1-454).
T3 sequence: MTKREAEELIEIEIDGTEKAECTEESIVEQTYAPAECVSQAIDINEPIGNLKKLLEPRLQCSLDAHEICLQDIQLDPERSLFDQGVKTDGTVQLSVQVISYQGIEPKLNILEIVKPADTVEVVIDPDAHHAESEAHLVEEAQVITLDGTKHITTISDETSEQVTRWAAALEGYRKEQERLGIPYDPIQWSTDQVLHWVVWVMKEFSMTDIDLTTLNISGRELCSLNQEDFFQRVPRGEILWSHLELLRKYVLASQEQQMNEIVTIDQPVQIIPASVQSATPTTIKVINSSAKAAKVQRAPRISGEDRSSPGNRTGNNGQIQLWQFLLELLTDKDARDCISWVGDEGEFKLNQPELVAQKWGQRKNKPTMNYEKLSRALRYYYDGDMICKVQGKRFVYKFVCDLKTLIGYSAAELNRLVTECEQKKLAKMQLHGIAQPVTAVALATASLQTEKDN
Put shortly: as §1

Assay [4] addresses T4, ERG (Homo sapiens, UniProt P11308 1-479).
T4 sequence: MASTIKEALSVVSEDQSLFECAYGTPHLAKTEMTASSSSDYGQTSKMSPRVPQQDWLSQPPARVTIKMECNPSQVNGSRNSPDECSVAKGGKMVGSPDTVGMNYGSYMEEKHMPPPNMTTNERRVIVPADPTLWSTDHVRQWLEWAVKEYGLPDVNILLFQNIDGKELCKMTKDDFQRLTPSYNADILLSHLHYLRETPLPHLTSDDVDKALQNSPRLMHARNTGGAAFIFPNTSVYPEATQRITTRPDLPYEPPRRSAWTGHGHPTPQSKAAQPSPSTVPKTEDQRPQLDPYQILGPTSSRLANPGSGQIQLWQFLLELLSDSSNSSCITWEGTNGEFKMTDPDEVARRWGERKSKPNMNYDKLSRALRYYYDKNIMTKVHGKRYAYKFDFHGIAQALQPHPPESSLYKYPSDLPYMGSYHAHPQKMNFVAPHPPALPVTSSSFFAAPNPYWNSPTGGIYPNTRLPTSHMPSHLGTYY
In outline: as §1

In assay [5] the target is ELF1 (Homo sapiens, UniProt P32519 1-619). In outline: as §1
Assay [6] deals with T5, EHF (Homo sapiens, UniProt Q9NZC4 1-300).
T5 sequence: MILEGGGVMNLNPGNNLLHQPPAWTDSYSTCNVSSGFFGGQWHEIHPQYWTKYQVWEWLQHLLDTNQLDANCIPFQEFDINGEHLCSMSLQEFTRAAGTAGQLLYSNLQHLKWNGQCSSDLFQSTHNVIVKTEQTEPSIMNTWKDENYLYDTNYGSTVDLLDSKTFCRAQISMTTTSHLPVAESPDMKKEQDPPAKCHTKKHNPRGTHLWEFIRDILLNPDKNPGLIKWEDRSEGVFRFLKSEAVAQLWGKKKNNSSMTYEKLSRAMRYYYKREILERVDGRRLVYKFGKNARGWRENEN
In outline:
as §1

Assay [7] has as its target SPI1 (Homo sapiens, UniProt P17947 1-270). Put shortly: as §1
Assay [8] deals with SPIB (Homo sapiens, UniProt Q01892 1-262). Put shortly:
as §1

Assay [9] concerns the target T6, ELK3 (Homo sapiens, UniProt P41970 1-407).
T6 sequence: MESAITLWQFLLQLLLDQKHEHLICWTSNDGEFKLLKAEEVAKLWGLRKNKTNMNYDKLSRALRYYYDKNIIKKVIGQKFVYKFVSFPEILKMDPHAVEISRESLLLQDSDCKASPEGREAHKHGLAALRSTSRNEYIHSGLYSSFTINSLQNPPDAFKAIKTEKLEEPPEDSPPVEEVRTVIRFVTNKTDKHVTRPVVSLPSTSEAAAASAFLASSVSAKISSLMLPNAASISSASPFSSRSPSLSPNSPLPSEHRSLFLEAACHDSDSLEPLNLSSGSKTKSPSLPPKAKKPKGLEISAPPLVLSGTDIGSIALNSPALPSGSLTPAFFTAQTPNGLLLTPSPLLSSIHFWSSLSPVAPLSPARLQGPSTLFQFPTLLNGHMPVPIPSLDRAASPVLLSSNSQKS
In outline:
as §1

For assay [10], the target named is T7, FEV (Homo sapiens, UniProt Q99581 1-238).
T7 sequence: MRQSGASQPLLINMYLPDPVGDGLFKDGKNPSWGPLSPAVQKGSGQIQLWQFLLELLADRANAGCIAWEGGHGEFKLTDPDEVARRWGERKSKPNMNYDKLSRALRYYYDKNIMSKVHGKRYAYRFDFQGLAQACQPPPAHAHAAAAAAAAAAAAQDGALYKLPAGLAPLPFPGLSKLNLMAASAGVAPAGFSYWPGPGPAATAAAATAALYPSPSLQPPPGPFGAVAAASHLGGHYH
In outline: as §1

Assay [11] has as its target ETV5 (Homo sapiens, UniProt P41161 1-510). Put shortly: as §1
The target of assay [12] is T8, SPIC (Homo sapiens, UniProt Q8N5J4 1-248).
T8 sequence: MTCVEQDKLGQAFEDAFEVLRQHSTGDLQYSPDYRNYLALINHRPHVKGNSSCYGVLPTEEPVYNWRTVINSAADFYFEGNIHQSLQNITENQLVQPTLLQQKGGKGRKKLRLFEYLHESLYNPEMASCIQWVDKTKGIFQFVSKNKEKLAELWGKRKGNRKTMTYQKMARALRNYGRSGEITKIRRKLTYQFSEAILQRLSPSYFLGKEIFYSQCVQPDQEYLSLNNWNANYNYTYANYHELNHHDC
Put shortly: as §1

In assay [13] the target is ELF4 (Homo sapiens, UniProt Q99607 1-663). In outline: as §1
In assay [14] the target is T9, ELK4 (Homo sapiens, UniProt P28324-2 1-405).
T9 sequence: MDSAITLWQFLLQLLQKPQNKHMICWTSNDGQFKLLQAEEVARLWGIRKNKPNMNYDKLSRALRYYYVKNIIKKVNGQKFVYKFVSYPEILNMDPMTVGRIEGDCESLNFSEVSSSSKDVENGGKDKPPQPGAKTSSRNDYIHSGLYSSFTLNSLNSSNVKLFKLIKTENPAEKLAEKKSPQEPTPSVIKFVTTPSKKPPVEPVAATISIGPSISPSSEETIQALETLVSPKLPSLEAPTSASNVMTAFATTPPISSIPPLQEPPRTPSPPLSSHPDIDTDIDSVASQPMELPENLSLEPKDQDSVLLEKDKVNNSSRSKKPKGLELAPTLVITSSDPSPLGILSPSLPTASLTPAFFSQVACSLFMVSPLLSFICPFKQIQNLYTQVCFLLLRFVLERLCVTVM
In outline: as §1

In assay [15] the target is T10, ETV2 (Homo sapiens, UniProt O00321 1-342).
T10 sequence: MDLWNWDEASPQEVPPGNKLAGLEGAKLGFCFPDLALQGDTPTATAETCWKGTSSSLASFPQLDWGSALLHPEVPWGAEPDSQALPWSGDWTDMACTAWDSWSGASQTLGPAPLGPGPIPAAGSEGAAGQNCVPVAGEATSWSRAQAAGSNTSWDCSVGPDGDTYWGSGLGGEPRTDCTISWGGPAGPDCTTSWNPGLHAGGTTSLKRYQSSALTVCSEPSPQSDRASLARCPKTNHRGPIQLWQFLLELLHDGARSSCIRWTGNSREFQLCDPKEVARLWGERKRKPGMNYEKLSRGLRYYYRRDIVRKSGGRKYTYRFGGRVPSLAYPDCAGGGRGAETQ
Put shortly:
as §1

Assay [16] concerns the target T11, ELF3 (Homo sapiens, UniProt P78545 1-371).
T11 sequence: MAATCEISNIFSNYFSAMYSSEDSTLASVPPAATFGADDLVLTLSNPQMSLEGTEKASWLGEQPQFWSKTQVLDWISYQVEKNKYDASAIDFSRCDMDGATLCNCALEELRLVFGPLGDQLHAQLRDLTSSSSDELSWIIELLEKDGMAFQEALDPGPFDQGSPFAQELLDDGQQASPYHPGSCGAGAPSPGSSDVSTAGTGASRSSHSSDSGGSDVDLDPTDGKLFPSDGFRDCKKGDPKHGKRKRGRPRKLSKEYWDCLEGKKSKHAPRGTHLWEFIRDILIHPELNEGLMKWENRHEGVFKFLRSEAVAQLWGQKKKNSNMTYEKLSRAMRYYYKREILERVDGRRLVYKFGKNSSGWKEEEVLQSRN
Put shortly: as §1

The target of assay [17] is ETV1 (Homo sapiens, UniProt P50549 1-477). In outline:
as §1

Chain of ETV5 (P41161 whole entry): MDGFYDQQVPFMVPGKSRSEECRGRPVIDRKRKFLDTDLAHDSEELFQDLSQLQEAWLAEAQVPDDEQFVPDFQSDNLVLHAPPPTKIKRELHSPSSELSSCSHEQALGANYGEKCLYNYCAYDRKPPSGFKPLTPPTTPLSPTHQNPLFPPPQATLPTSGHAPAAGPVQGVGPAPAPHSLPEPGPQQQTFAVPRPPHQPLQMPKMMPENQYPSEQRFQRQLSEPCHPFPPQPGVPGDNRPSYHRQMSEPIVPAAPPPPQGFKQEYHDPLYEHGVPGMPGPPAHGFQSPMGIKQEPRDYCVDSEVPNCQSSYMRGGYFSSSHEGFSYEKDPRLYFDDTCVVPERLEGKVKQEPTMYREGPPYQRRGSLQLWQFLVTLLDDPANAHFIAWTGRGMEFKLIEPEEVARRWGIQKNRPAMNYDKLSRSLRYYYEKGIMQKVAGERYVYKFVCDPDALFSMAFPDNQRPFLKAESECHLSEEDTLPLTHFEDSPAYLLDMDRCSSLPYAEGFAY
Chain of ELF1 (P32519 whole entry): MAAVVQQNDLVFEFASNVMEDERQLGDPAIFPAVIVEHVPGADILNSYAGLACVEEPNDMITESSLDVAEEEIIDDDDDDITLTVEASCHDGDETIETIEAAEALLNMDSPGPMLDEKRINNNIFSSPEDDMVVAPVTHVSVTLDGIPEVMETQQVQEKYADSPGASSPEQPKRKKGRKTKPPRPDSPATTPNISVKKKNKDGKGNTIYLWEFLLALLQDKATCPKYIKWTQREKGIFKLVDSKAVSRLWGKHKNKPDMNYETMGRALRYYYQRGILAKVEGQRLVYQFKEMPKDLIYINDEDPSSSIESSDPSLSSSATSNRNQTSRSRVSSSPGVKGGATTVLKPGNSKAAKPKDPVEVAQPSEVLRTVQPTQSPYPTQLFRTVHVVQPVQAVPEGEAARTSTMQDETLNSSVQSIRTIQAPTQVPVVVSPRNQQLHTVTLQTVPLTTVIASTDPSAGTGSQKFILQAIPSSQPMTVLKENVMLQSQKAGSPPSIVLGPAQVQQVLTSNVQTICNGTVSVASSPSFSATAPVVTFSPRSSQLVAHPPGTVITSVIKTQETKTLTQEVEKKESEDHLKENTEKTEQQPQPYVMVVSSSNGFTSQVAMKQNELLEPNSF
Chain of SPIB (Q01892 whole entry): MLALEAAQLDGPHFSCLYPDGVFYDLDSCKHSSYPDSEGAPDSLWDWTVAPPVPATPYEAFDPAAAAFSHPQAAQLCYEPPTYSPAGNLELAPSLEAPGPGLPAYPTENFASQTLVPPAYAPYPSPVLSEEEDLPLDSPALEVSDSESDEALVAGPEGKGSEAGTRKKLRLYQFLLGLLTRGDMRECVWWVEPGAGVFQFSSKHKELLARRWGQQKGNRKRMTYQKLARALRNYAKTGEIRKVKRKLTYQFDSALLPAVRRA
Chain of ETV1 (P50549 whole entry): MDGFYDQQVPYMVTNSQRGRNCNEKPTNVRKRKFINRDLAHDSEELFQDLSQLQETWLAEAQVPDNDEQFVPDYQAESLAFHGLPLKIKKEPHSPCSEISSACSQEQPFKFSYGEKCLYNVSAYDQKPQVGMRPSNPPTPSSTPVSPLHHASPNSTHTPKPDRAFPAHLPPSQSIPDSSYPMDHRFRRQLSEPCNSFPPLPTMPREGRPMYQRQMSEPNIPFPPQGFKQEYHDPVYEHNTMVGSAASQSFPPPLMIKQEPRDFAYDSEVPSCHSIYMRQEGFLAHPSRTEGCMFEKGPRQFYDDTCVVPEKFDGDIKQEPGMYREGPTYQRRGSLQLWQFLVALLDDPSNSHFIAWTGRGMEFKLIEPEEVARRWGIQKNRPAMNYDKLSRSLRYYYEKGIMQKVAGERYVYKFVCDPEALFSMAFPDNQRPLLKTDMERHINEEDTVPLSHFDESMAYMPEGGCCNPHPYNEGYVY
Chain of ELF4 (Q99607 whole entry): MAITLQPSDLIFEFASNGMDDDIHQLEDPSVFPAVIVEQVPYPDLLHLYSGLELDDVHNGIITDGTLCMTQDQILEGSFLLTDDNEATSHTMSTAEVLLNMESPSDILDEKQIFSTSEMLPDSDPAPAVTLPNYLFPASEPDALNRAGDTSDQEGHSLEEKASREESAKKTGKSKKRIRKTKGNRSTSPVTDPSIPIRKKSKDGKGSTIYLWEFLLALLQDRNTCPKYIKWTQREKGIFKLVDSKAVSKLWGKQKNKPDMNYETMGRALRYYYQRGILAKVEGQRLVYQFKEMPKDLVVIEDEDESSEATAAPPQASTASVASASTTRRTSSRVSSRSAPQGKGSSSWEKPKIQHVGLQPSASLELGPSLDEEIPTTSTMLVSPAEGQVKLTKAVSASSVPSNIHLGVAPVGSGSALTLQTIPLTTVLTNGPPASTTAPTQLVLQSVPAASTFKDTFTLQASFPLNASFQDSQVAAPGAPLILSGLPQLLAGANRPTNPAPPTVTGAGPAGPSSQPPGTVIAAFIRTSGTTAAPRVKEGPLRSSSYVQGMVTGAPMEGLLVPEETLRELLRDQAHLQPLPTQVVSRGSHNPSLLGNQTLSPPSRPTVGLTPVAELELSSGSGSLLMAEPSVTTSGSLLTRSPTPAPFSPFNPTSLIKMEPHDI

As for GTGACC, the binding signal in assay [1] is 1.29 fold enrichment (6-mer frequency, TF over GST control); in [2], 1.27 fold enrichment (6-mer frequency, TF over GST control); in [3] it was 1.18 fold enrichment (6-mer frequency, TF over GST control); in assay [4], 1.24 fold enrichment (6-mer frequency, TF over GST control); in [5], 1.25 fold enrichment (6-mer frequency, TF over GST control); in assay [6] it was 1.36 fold enrichment (6-mer frequency, TF over GST control). In addition, the binding signal in assay [7] was 1.32 fold enrichment (6-mer frequency, TF over GST control); in [8], 1.24 fold enrichment (6-mer frequency, TF over GST control); in assay [9], 1.03 fold enrichment (6-mer frequency, TF over GST control); in [10], 1.36 fold enrichment (6-mer frequency, TF over GST control); in assay [11], 1.22 fold enrichment (6-mer frequency, TF over GST control); in assay [12], 1.34 fold enrichment (6-mer frequency, TF over GST control). Besides, the binding signal in [13] is 1.27 fold enrichment (6-mer frequency, TF over GST control); in assay [14], 1.36 fold enrichment (6-mer frequency, TF over GST control); in assay [15], 1.12 fold enrichment (6-mer frequency, TF over GST control); in [16], 1.3 fold enrichment (6-mer frequency, TF over GST control); in assay [17], 1.24 fold enrichment (6-mer frequency, TF over GST control).

For GATACG, the binding signal was 1.11 fold enrichment (6-mer frequency, TF over GST control) in assay [1]; 1.12 fold enrichment (6-mer frequency, TF over GST control) in assay [2]; 1.12 fold enrichment (6-mer frequency, TF over GST control) in assay [3]; 1.11 fold enrichment (6-mer frequency, TF over GST control) in [4]; 1.15 fold enrichment (6-mer frequency, TF over GST control) in assay [5]; 1.24 fold enrichment (6-mer frequency, TF over GST control) in [6]. Also, the binding signal in assay [7] was 1.04 fold enrichment (6-mer frequency, TF over GST control); in assay [8], 1.17 fold enrichment (6-mer frequency, TF over GST control); in assay [9], 1.18 fold enrichment (6-mer frequency, TF over GST control); in [10] it was 1.08 fold enrichment (6-mer frequency, TF over GST control); in [11] it was 1.1 fold enrichment (6-mer frequency, TF over GST control); in [12] it was 1.2 fold enrichment (6-mer frequency, TF over GST control). Besides, the binding signal was 1.07 fold enrichment (6-mer frequency, TF over GST control) in assay [13]; 1.13 fold enrichment (6-mer frequency, TF over GST control) in assay [14]; 1.06 fold enrichment (6-mer frequency, TF over GST control) in assay [15]; 1.09 fold enrichment (6-mer frequency, TF over GST control) in assay [16]; 1.1 fold enrichment (6-mer frequency, TF over GST control) in assay [17].
